# Hit rate of the full screen: of about 39,000 compounds, about 3,300 (8.5%) were called active. For the sample, actives were picked, then their nearest neighbours and some compounds at random.
# System: HepG2
# Assay: cytotoxicity call (relative viability < 0.9)
# Conditions: 10 µM
row,SMILES,cytotoxicity call
1,C[C@@H]1CCCCO[C@@H](CN(C)Cc2ccncc2)[C@H](C)CN([C@@H](C)CO)C(=O)c2cc(NC(=O)C3CCCCC3)ccc2O1,inactive
2,COc1ccc(CCNC(=O)[C@@H]2c3ccccc3C(=O)N(Cc3ccccc3OC)[C@H]2c2ccc(CO)cc2)cc1,inactive
3,C[C@H](CO)N1C[C@H](C)[C@H](CN(C)CC2CCCCC2)OCCCC[C@H](C)Oc2ccc(NC(=O)CCCN(C)C)cc2C1=O,inactive
4,O=C(C[C@@H]1CC[C@@H]2[C@H](COC[C@H](O)CN2C(=O)Nc2cccc(F)c2)O1)NCCCN1CCOCC1,inactive
5,Cc1noc(C)c1NC(=O)N[C@@H]1C=C[C@@H](CC(=O)N2CCN(C)CC2)O[C@@H]1CO,inactive
6,CO[C@H]1O[C@H](CO)[C@@H](OC(=O)Nc2ccc3c(c2)OCO3)[C@@H]2OC(=O)[C@H](Cc3cccc(Br)c3)C/C=C/C[C@@H](Cc3cccc(Br)c3)C(=O)O[C@@H]12,inactive
7,C[C@@H]1CN([C@H](C)CO)S(=O)(=O)c2ccc(/C=C/c3ccccc3)cc2O[C@@H]1CN(C)C(=O)Nc1cc(F)ccc1F,active
8,C[C@H]1CCCCO[C@H](CN(C)C(=O)Nc2ccc(C(F)(F)F)cc2)[C@@H](C)CN([C@@H](C)CO)C(=O)c2cc(NS(=O)(=O)c3cccs3)ccc2O1,inactive
9,CO[C@H](CN(C)C(=O)C1CCOCC1)[C@@H](C)CN(C(=O)Nc1ccc(C(F)(F)F)cc1)[C@@H](C)CO,inactive
10,COc1cc(/C=C/C(=O)N2CCC=CC2=O)cc(OC)c1OCCOCCOCCOCCC(=O)OC(C)(C)C,active
11,C[C@@H]1CN([C@H](C)CO)C(=O)c2cc(NC(=O)Nc3ccccc3)ccc2O[C@@H](C)CCCCO[C@H]1CN(C)S(=O)(=O)c1ccc(Cl)cc1,active
12,COc1cccc(S(=O)(=O)N(C)C[C@@H]2Oc3cc(C#CCN(C)C)ccc3S(=O)(=O)N([C@@H](C)CO)C[C@H]2C)c1,inactive
13,C[C@H]1CN([C@@H](C)CO)C(=O)c2cccc(NS(=O)(=O)c3ccc(Cl)cc3)c2O[C@@H]1CN(C)C(=O)Nc1cccc2ccccc12,inactive
14,Cc1noc(C)c1S(=O)(=O)Nc1ccc2c(c1)C(=O)N([C@H](C)CO)C[C@H](C)[C@@H](CN(C)S(C)(=O)=O)OCCCC[C@@H](C)O2,inactive
15,O=C(C[C@@H]1CC[C@@H]2[C@H](COC[C@H](O)CN2Cc2cccc(C(F)(F)F)c2)O1)NCCc1ccncc1,inactive
16,C[C@H](CO)N1C[C@H](C)[C@@H](CN(C)Cc2ccncc2)Oc2c(NC(=O)c3ccncc3)cccc2C1=O,inactive
17,Cc1ccc(S(=O)(=O)N2C[C@H](O)COC[C@@H]3O[C@H](CC(=O)NCCCN(C)C)CC[C@H]32)cc1,inactive
18,CCN1C(C)(C)CC(Oc2ccc(C(=O)Nc3ccc(NC(=O)Nc4cc(C(C)(C)C)on4)cc3)nc2)CC1(C)C,active
19,O=C(O)c1ccc(O)cc1O,inactive
20,O=C(C[C@@H]1C[C@H]2c3cc(NS(=O)(=O)c4ccc(F)cc4)ccc3O[C@H]2[C@H](CO)O1)NC1CCCCC1,inactive

row,SMILES,cytotoxicity call
1,CC(C)NC(=O)N(C)C[C@@H]1Oc2c(NC(=O)Nc3ccc4c(c3)OCO4)cccc2C(=O)N([C@@H](C)CO)C[C@@H]1C,inactive
2,C[C@@H]1CCCCO[C@H](CN(C)S(=O)(=O)c2cccs2)[C@@H](C)CN([C@@H](C)CO)C(=O)c2cc(NC(=O)Nc3ccc(C(F)(F)F)cc3)ccc2O1,active
3,COc1nn(C)cc1-c1n[nH]c(=S)n1C,inactive
4,O=C(O)c1csc2ccccc12,inactive
5,O=c1cc(-c2ccccc2)oc2c(O)c(O)ccc12,active
6,COc1ccc(NC(=O)Nc2ccc3c(c2)C(=O)N([C@@H](C)CO)C[C@H](C)[C@@H](CN(C)C(=O)CCC(F)(F)F)OCCCC[C@@H](C)O3)cc1,inactive
7,C[C@@H]1CN([C@@H](C)CO)C(=O)c2cc(NC(=O)Nc3ccc(C(F)(F)F)cc3)ccc2O[C@@H]1CN(C)S(=O)(=O)c1ccc(Cl)cc1,active
8,C[C@@H]1CN([C@H](C)CO)C(=O)c2cccc(NC(=O)Nc3ccc(C(F)(F)F)cc3)c2O[C@@H]1CN(C)C(=O)Nc1ccc(F)cc1,inactive
9,C[C@@H]1CN([C@@H](C)CO)C(=O)Cc2cc(NC(=O)NC3CCCCC3)ccc2O[C@@H]1CN(C)Cc1ccc(Cl)c(Cl)c1,active
10,C[C@@H]1CN([C@@H](C)CO)C(=O)c2cccc(NC(=O)Nc3ccc4c(c3)OCO4)c2O[C@@H]1CN(C)Cc1ccc(Oc2ccccc2)cc1,inactive
11,C[C@H]1CN([C@@H](C)CO)C(=O)c2cccc(NS(=O)(=O)c3cccs3)c2O[C@H]1CN(C)S(=O)(=O)c1cn(C)cn1,inactive
12,C[C@H]1CN([C@@H](C)CO)C(=O)c2cccc(NC(=O)c3nc4ccccc4s3)c2O[C@@H]1CN(C)C(=O)Nc1ccc(C(F)(F)F)cc1,inactive
13,COc1ccc(S(=O)(=O)Nc2cccc3c2O[C@H](CN(C)S(=O)(=O)c2ccccc2)[C@H](C)CN([C@@H](C)CO)C3=O)cc1,inactive
14,CC(C)NC(=O)N(C)C[C@H]1OCCCC[C@@H](C)Oc2ccc(NC(=O)Nc3ccc(C(F)(F)F)cc3)cc2C(=O)N([C@@H](C)CO)C[C@H]1C,inactive
15,Cc1noc(C)c1S(=O)(=O)Nc1ccc2c(c1)C(=O)N([C@H](C)CO)C[C@H](C)[C@H](CN(C)S(=O)(=O)c1ccc(Cl)cc1)O2,inactive
16,CO[C@H]1CN(C)C(=O)c2cc(NC(C)=O)ccc2OC[C@H](C)N(S(=O)(=O)c2cn(C)cn2)C[C@H]1C,inactive
17,C[C@H](CO)N1C[C@H](C)[C@@H](CN(C)C(=O)c2cnccn2)Oc2ncc(C#Cc3ccccn3)cc2C1=O,inactive
18,C[C@H](CO)N1C[C@H](C)[C@H](CN(C)S(=O)(=O)c2cn(C)cn2)Oc2ncc(-c3cccc(F)c3)cc2C1=O,inactive
19,C[C@@H]1CN([C@@H](C)CO)C(=O)c2cc(NC(=O)NC3CCCCC3)ccc2O[C@@H](C)CCCCO[C@@H]1CN(C)Cc1ccc(C(F)(F)F)cc1,inactive
20,O=C1CCCNc2ccc(Cl)cc21,inactive

# Reference: the antibiotic and cytotoxicity screens of Wong et al. (2023)
